This is an account of results in PubChem BioAssay AID1970 (National Center for Advancing Translational Sciences (NCATS), 2009).

Structures are written as SMILES. Records with an inconclusive call do not appear. Active and inactive are the calls of the source. Calls come from the whole dose curve; as a rule, active = well fitted inhibition curve with a large enough effect; inconclusive = small, poorly fitted or top-dose-only effect; inactive = flat fitted curve, though single readings scatter.

Sequence of Dual specificity protein kinase CLK4 (Homo sapiens) (Q9HAZ1 whole entry, looked up): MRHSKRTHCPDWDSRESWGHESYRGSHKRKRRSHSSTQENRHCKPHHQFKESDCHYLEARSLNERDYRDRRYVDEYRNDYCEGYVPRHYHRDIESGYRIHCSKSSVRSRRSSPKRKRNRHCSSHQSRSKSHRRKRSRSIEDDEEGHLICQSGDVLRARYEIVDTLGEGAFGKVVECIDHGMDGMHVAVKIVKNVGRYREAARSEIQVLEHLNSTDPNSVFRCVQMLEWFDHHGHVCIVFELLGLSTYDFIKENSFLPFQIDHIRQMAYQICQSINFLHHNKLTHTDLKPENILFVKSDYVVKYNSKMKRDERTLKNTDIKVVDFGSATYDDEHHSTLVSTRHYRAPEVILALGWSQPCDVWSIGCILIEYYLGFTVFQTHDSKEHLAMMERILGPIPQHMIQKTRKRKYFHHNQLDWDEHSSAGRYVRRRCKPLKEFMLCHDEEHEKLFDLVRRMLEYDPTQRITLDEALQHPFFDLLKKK

The assay addresses Dual specificity protein kinase CLK4 (Homo sapiens) (UniProt Q9HAZ1). In words: Confirmation Assay for Inhibitors of CDC-like Kinase 4 (Kinase-Glo Assay). Particulars: recombinant Clk4, Kinase-Glo ATP depletion luminescence; series mostly up to 47.7 µM; activity, negative = inhibition: at the top concentration. In outline: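 RS repeat peptide (100 uM) and ATP (1 uM) phosphorylated by 25 nM Clk4 (final) in Tris pH 7.5 with MgCl2, EGTA, DTT and Triton X-100. After 4.5 h at room temperature, remaining ATP read as Kinase-Glo luminescence.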
Take `Fc1cccc(CNc2ncnc3ccc(-c4cccc(Cl)c4)cc23)c1`: the Potency was 7080 nM (active). On the same count and under the same terms, as for `Cc1csc(CNc2ncnc3ccc(-c4ccc5c(c4)OCO5)cc23)c1`, the figure is 141 nM (active). Regarding `Cc1nc(C)c(-c2ccc3ncnc(NCCc4cnc[nH]4)c3c2)s1`, the Potency is 3680 nM (active). Same read-out and setting: with `FC1(F)Oc2ccc(-c3ccc4ncnc(NCc5cccs5)c4c3)cc2O1` the figure was 18400 nM (active); with `Cc1nc(CNc2ncnc3ccc(-c4oc(-c5ccccc5)nc4C)cc23)cs1`, 2320 nM (active); with `Cc1csc(CNc2ncnc3cc(-c4ccc5c(c4)OCO5)ccc23)n1`, 8440 nM (active). For the molecule `Cc1csc(CNc2ncnc3ccc(-c4ccco4)cc23)c1`, the “activity, negative = inhibition” value was -2.38% (inactive).

As to `Cc1ccc(CNc2ncnc3ccc(-c4ccoc4C)cc23)o1`, the Potency is 368 nM (active). On to `Cc1occc1-c1ccc2ncnc(NCc3ncc[nH]3)c2c1`, for which the Potency was 463 nM (active). For `Fc1cccc(CNc2ncnc3ccc(-c4ccccc4Cl)cc23)c1`, the Potency is 11200 nM (active). The same measure, in the same setting: with `c1cncc(-c2ccc3ncnc(NCc4cccs4)c3c2)c1` the figure was 3980 nM (active); with `Clc1ccccc1-c1ccc2ncnc(NCc3cccnc3)c2c1`, 10000 nM (active); with `CN(Cc1ccco1)c1ncnc2ccc(-c3ccoc3)cc12`, 316 nM (active). With `c1nc(NCc2ccoc2)c2cc(-c3ccc4c(c3)OCO4)ccc2n1`, the Potency is 37.7 nM (active). Still for that read-out and setting: with `Cc1nc(C)c(-c2ccc3ncnc(NCc4ncc[nH]4)c3c2)s1` the figure was 1840 nM (active); with `Cc1nc(CNc2ncnc3ccc(-c4ccoc4C)cc23)cs1`, 823 nM (active).

Regarding `Cc1csc(CNc2ncnc3ccc(-c4ccc5c(c4)OCCO5)cc23)c1`, the Potency was 447 nM (active). Consider `c1nc(NCCc2cnc[nH]2)c2ccc(-c3ccc4c(c3)OCO4)cc2n1`, for which the Potency was 10600 nM (active). Same read-out and setting: with `c1csc(CNc2ncnc3ccc(-c4ccoc4)cc23)c1` the figure was 184 nM (active).

On to `CN1CCCC1CCNc1ncnc2ccc(-c3ccc4c(c3)OCO4)cc12` (stereo not drawn), for which the Potency is 923 nM (active). For `CN(Cc1nccs1)c1ncnc2ccc(-c3ccc4c(c3)OCO4)cc12`, the Potency is 37.7 nM (active). With `Cc1occc1-c1ccc2ncnc(NCCc3cnc[nH]3)c2c1`, the Potency was 519 nM (active). In the case of `c1nc(NCCc2cnc[nH]2)c2cc(-c3ccoc3)ccc2n1`, the Potency is 412 nM (active). As for `Cn1ccc2cc(-c3ccc4ncnc(NCc5cccnc5)c4c3)ccc21`, the Potency is 12600 nM (active). As to `c1nc(NCC2CCOC2)c2cc(-c3ccc4c(c3)OCO4)ccc2n1` (stereo not drawn), the Potency is 58.2 nM (active). With `c1cncc(CNc2ncnc3ccc(-c4ccoc4)cc23)c1`, the Potency was 631 nM (active). For `c1coc(CCNc2ncnc3ccc(-c4ccc5c(c4)OCO5)cc23)c1`, the Potency is 59.8 nM (active). Still for that read-out and setting: as for `CCOC(=O)c1ccoc1-c1ccc2ncnc(NCc3ccc(C)o3)c2c1`, the figure is 5820 nM (active).

Regarding `Cc1cccc(-c2ccc3ncnc(NCc4cc(C)cs4)c3c2)c1`, the Potency is 14100 nM (active). Same read-out and setting: as for `Cc1csc(CNc2ncnc3ccc(-c4ccoc4)cc23)c1`, the figure is 355 nM (active). In the case of `c1nc(NCC2CCCO2)c2ccc(-c3ccc4c(c3)OCO4)cc2n1` (stereo not drawn), the Potency was 8440 nM (active).

In the case of `Cc1cccc(CNc2ncnc3ccc(-c4ccc5c(c4)OCO5)cc23)c1`, the Potency is 112 nM (active).

Take `COc1cccc(-c2ccc3ncnc(NCc4cccc(C)c4)c3c2)c1`: the Potency was 891 nM (active).
